Measurements: PubChem BioAssay (NCI)
Compounds without any hit were thinned out: in the full panel of roughly 79,000, 15% have a hit. Active and inactive are the calls of the source. No stated cut-off is given here; in the data, active means growth inhibition above about 70%; inactive means the rest.

How the values were obtained:
[1] = NCI Yeast Anticancer Drug Screen. Data for the rad52 strain (AID 147);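 further: 0% = growth of vehicle-treated control cultures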; details: S. cerevisiae rad52 mutant growth inhibition, active compounds read high
Summary of the method: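 Genetically altered yeast (DNA damage repair defect) treated with compound; inhibition calculated relative to vehicle.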

[2] = NCI Yeast Anticancer Drug Screen. Data for the wt1 strain (AID 149);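 further: 0% = growth of vehicle-treated wt1 cultures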; details: S. cerevisiae wt1 strain (SPY 50644) growth inhibition, active compounds read high
Summary of the method: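 Using yeast strain wt1, compound-induced growth inhibition was determined against vehicle-treated cultures.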

[3] = NCI Yeast Anticancer Drug Screen. Data for the rad50EPP+ strain (AID 151);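 further: 0% = growth of vehicle-treated control cultures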; details: S. cerevisiae rad50 mutant strain, active compounds read high
Summary of the method: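 Strain rad50EPP+; compound exposure; % growth inhibition vs vehicle.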

[4] = NCI Yeast Anticancer Drug Screen. Data for the mgt1 strain (AID 153); details: S. cerevisiae mgt1 mutant growth inhibition, active compounds read high
Summary of the method: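 Read-out: yeast growth inhibition vs vehicle control. Strain mgt1, drawn from a panel altered in DNA damage repair or cell cycle control.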

[5] = NCI Yeast Anticancer Drug Screen. Data for the rad50 strain (AID 155);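 further: 0% = growth of vehicle-only cultures of the same strain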; details: S. cerevisiae rad50 strain growth inhibition, active compounds read high
Summary of the method: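 Relative growth inhibition (compound vs vehicle) was measured in yeast with a defined repair-gene alteration.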

[6] = NCI Yeast Anticancer Drug Screen. Data for the mec2-1 strain (AID 157); details: S. cerevisiae mec2-1 strain, active compounds read high
Summary of the method: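 Cells of the genetically defined mec2-1 yeast strain are incubated with test compound. Inhibition of growth is calculated against vehicle-treated controls.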

[7] = NCI Yeast Anticancer Drug Screen. Data for the rad14 strain (AID 159);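 further: 0% = growth of vehicle-treated control cultures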; details: S. cerevisiae rad14 strain growth inhibition, active compounds read high
Summary of the method: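 Screen for anticancer potential: a yeast strain altered in DNA damage repair is grown with compound, and reduced growth is quantified against vehicle controls.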

[8] = NCI Yeast Anticancer Drug Screen. Data for the sgs1 mgt1 strain (AID 161);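 further: 0% = growth of cultures given vehicle only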; details: S. cerevisiae sgs1 mgt1 strain, active compounds read high
Summary of the method: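 Genetically altered yeast, compound exposure, growth inhibition relative to vehicle.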

[9] = NCI Yeast Anticancer Drug Screen. Data for the CLN2oe strain (AID 163);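 further: 0% = growth of vehicle-only control cultures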; details: S. cerevisiae CLN2oe strain, active compounds read high
Summary of the method: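 Strain altered in cell-cycle control, incubated with compound; growth compared to solvent-treated controls.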

[10] = NCI Yeast Anticancer Drug Screen. Data for the cln2 rad14 strain (AID 165);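 further: 0% = growth equal to vehicle treated cultures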; details: S. cerevisiae cln2 rad14 strain, active compounds read high
Summary of the method: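 The screen exposed genetically defined yeast (cln2 rad14) to test compounds and scored growth inhibition relative to vehicle-treated controls.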

[11] = NCI Yeast Anticancer Drug Screen. Data for the bub3 strain (AID 167); details: S. cerevisiae bub3 mutant strain, active compounds read high
Summary of the method: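 Screening used yeast with an engineered genetic alteration affecting cell cycle control. Compound-exposed cultures were compared with vehicle cultures, and reduced growth was taken as inhibition.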

[12] = NCI Yeast Anticancer Drug Screen. Data for the wt2 strain (AID 169);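 further: 0% = growth of vehicle-treated yeast cultures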; details: S. cerevisiae wt2 strain growth inhibition, active compounds read high
Summary of the method: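 Steps: yeast strain treated with compound; growth recorded; inhibition calculated relative to cultures given vehicle alone.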

[13] = NCI Yeast Anticancer Drug Screen. Data for the mlh1 strain (AID 171);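 further: 0% = growth of vehicle-treated control cultures of the same strain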; details: S. cerevisiae mlh1 strain growth inhibition, active compounds read high
Summary of the method: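 Yeast screen: mutant strain plus compound, growth scored against vehicle control wells.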

[14] = NCI Yeast Anticancer Drug Screen. Data for the sgs1 strain (AID 173);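 further: 0% = growth of vehicle-only control cultures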; details: S. cerevisiae sgs1 mutant, active compounds read high
Summary of the method: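 Inhibition of yeast growth served as the measure. The mutant strain was treated with each compound, and growth was normalised to cultures receiving vehicle alone.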

[15] = NCI Yeast Anticancer Drug Screen. Data for the mlh1 rad18 strain (AID 175); details: S. cerevisiae mlh1 rad18 strain growth inhibition, active compounds read high
Summary of the method: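 Compound-treated yeast growth, normalised to vehicle controls. Strain bears defined DNA repair mutations.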

[16] = NCI Yeast Anticancer Drug Screen. Data for the rad18 strain (AID 177); details: S. cerevisiae rad18 mutant growth inhibition, active compounds read high
Summary of the method: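 Inhibition values reflect reduced yeast growth compared with vehicle-treated controls, using a strain engineered with a DNA damage repair defect.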

[17] = at 5.0 µM (retest, dose inferred, filed as 0.5)
[18] = at 50.0 µM (retest, dose inferred, filed as 5.0)

Measured: growth inhibition

CN(C)CCNCCCNc1c2ccccc2nc2cccc([N+](=O)[O-])c12
inactive: [1]; at 1.2 µM 23% | [1]; at 3.7 µM 46% | [2]; at 1.2 µM -14% | [2]; at 3.7 µM 9% | [2]; at 11.0 µM 11% | [2]; at 33.0 µM 20% | [2]; at 100.0 µM 50% | [3]; at 1.2 µM 9% | [3]; at 3.7 µM 26% | [3]; at 11.0 µM 69% | [4]; at 1.2 µM 4% | [4]; at 3.7 µM 18% | [4]; at 11.0 µM 20% | [4]; at 33.0 µM 26% | [4]; at 100.0 µM 58% | [5]; at 1.2 µM 9% | [5]; at 3.7 µM 39% | [5]; [17] 17% | [5]; at 11.0 µM 61% | [6]; at 1.2 µM 22% | [6]; at 3.7 µM 18% | [6]; [17] 17% | [6]; at 11.0 µM 50% | [7]; at 1.2 µM -2% | [7]; at 3.7 µM 46% | [9]; at 1.2 µM -2% | [9]; at 3.7 µM -4% | [9]; at 11.0 µM 2% | [9]; at 33.0 µM 22% | [11]; at 1.2 µM -5% | [11]; at 3.7 µM -11% | [11]; [17] -12% | [11]; at 11.0 µM -11% | [11]; at 33.0 µM 6% | [11]; at 50.0 µM -3.8% | [12]; at 1.2 µM 0% | [12]; at 3.7 µM 1% | [12]; at 11.0 µM 11% | [12]; at 33.0 µM 33% | [13]; at 1.2 µM 5% | [13]; at 3.7 µM 18% | [13]; at 11.0 µM 25% | [13]; at 33.0 µM 46% | [14]; at 1.2 µM 31% | [14]; at 3.7 µM 58%
active: [1]; at 11.0 µM 80% | [1]; at 33.0 µM 89% | [1]; at 100.0 µM 94% | [3]; at 33.0 µM 90% | [3]; at 100.0 µM 95% | [5]; at 33.0 µM 88% | [5]; [18] 93% | [5]; at 50.0 µM 80.8% | [5]; at 100.0 µM 94% | [6]; at 33.0 µM 91% | [6]; [18] 98% | [6]; at 50.0 µM 78.7% | [6]; at 100.0 µM 95% | [7]; at 11.0 µM 92% | [7]; at 33.0 µM 97% | [7]; at 100.0 µM 97% | [8]; [17] 73% | [8]; [18] 95% | [8]; at 50.0 µM 79.7% | [9]; at 100.0 µM 81% | [10]; [17] 80% | [10]; [18] 97% | [10]; at 50.0 µM 97.5% | [11]; [18] 72% | [11]; at 100.0 µM 80% | [12]; at 100.0 µM 91% | [13]; at 100.0 µM 74% | [14]; at 11.0 µM 76% | [14]; at 33.0 µM 84% | [14]; at 100.0 µM 89% | [15]; [17] 73% | [15]; [18] 97% | [15]; at 50.0 µM 88.7% | [16]; at 1.2 µM 88% | [16]; at 3.7 µM 94% | [16]; at 11.0 µM 96% | [16]; at 33.0 µM 96% | [16]; at 100.0 µM 96%

CN(C)/C(=N/C(=S)Nc1ccccc1)SCc1ccccc1
inactive: [1]; at 1.2 µM -3% | [1]; at 3.7 µM -4% | [1]; at 11.0 µM -2% | [1]; at 33.0 µM 6% | [1]; at 100.0 µM 12% | [2]; at 1.2 µM -2% | [2]; at 3.7 µM -3% | [2]; at 11.0 µM 0% | [2]; at 33.0 µM 6% | [2]; at 100.0 µM 6% | [3]; at 1.2 µM 0% | [3]; at 3.7 µM 1% | [3]; at 11.0 µM -5% | [3]; at 33.0 µM 1% | [3]; at 100.0 µM 13% | [4]; at 1.2 µM 1% | [4]; at 3.7 µM 2% | [4]; at 11.0 µM 4% | [4]; at 33.0 µM 11% | [4]; at 100.0 µM 16% | [5]; at 1.2 µM -5% | [5]; at 3.7 µM -5% | [5]; [17] -7% | [5]; at 11.0 µM -7% | [5]; at 33.0 µM 8% | [5]; at 100.0 µM 10% | [6]; at 1.2 µM -5% | [6]; at 3.7 µM -5% | [6]; [17] -1% | [6]; at 11.0 µM -4% | [6]; at 33.0 µM 10% | [6]; at 100.0 µM 16% | [7]; at 1.2 µM -4% | [7]; at 3.7 µM -5% | [7]; at 11.0 µM -2% | [7]; at 33.0 µM 13% | [7]; at 100.0 µM 18% | [8]; [17] 11% | [9]; at 1.2 µM -8% | [9]; at 3.7 µM -11% | [9]; at 11.0 µM -13% | [9]; at 33.0 µM -6% | [9]; at 100.0 µM -1% | [10]; [17] -15% | [10]; [18] 44% | [11]; at 1.2 µM -4% | [11]; at 3.7 µM -2% | [11]; [17] 6% | [11]; at 11.0 µM 3% | [11]; at 33.0 µM 8% | [11]; at 100.0 µM 14% | [12]; at 1.2 µM -2% | [12]; at 3.7 µM -2% | [12]; at 11.0 µM 0% | [12]; at 33.0 µM 11% | [12]; at 100.0 µM 14% | [13]; at 1.2 µM -2% | [13]; at 3.7 µM 0% | [13]; at 11.0 µM 3% | [13]; at 33.0 µM 11% | [13]; at 100.0 µM 20% | [14]; at 1.2 µM -3% | [14]; at 3.7 µM 0% | [14]; at 11.0 µM 7% | [14]; at 33.0 µM 25% | [14]; at 100.0 µM 30% | [15]; [17] -1%
active: [5]; [18] 70% | [5]; at 50.0 µM 99.2% | [6]; [18] 76% | [6]; at 50.0 µM 99.7% | [8]; [18] 91% | [8]; at 50.0 µM 99% | [10]; at 50.0 µM 98.8% | [11]; [18] 86% | [11]; at 50.0 µM 99.5% | [15]; [18] 76% | [15]; at 50.0 µM 97.7%
